# Results filed as inconclusive are left out. Entries that show only a call come without a potency. Some structures have more than one record in an assay (separate samples or runs), and their calls can disagree. Active and inactive are the calls of the source. The call rests on the fitted dose curve; in most records, active means well fitted inhibition curve with a large enough effect in the repeat runs; inconclusive means weak or mixed curves; inactive means no such curve, though single readings can be large or run the other way.
# Target: Estrogen receptor (Homo sapiens) (UniProt P03372)
# Assay: qHTS assay to identify small molecule antagonists of the estrogen receptor alpha (ER-alpha) signaling pathway using the BG1 cell line in the presence of 0.1 nM 17-beta-estradiol (AID 1259244); further: nearly all actives have a fitted effect of over 50% in size
# Details: VM7Luc4E2 (BG1) ERE-luciferase, antagonist mode, 0.1 nM E2, 22 h; series mostly up to 92.4 µM
# Excerpt: National Center for Advancing Translational Sciences [NCATS]
# NIH Chemical Genomics Center [NCGC]
# U.S. Environmental Protection Agency [EPA]
# National Institutes of Environmental Health Sciences [NIEHS]
# National Toxicology Program [NTP]
# U.S. Food and Drug Administration [FDA]
# Estrogen receptor (ER), a member of the nuclear hormone receptor plays an important role in development, metabolic homeostasis and reproduction. Two subtypes of ER, ER-alpha and ER-beta, have similar expression patterns with some uniqueness in both types. Endocrine disrupting chemicals (EDCs) and their interactions with steroid hormone receptors like ER causes disruption of normal endocrine function. Therefore, it is important to understand the effect of environmental chemicals in ER signaling pathway. For identifying ER antagonists, VM7Luc4E2 cell line was used to screen against Tox21 compound libraries.
# VM7Luc4E2 cell line (provided by Denison MS, University of California) endogenously express full-length ER-alpha and is stably transfected with a plasmid containing four estrogen responsive elements (ERE) upstream of a luciferase reporter gene. The current screening for identification of ER-alpha inhibitors against Tox21 compound libraries used lower concentration (0.1 nM) of 17beta-Estradiol as a stimulator.
# Tox21 Assay Protocol Summary:
# VM7Luc4E2 cells were cultured in phenol red free assay medium containing 10% charcoal stripped FBS for 5 days prior to the assay. The cells were dispensed at 4,000 cells/well in 4 uL of assay medium into white wall/solid-bottom 1536-well plates (Corning Life Sciences, Corning, NY) using a Multidrop Combi (ThermoFisher Scientific, Waltham, MA) dispenser. After the assay plates were incubated at 37C and 5% CO2 for 24 hr, 23 nL of compounds dissolved in DMSO, positive controls or DMSO only was transferred to the assay plates by a Pintool station (Kalypsys, San Diego, CA). The transfer of compounds was followed by the addition of 1 uL of 0.1 nM (final concentration) agonist (17beta-Estradiol)/assay medium using a Flying Reagent Dispenser (FRD, Aurora Discovery, San Diego, CA). The plates were incubated at 37C and 5% CO2 for 22 hr. For luciferase reporter gene assay, 4 uL of ONE-Glo reagent (Promega Corporation, Madison, WI) was added to each well using the FRD and after 30 min incubation at room temperature luminescence intensity was measured using ViewLux plate reader (PerkinElmer, Shelton, CT).
# Potency means the concentration at half of the fitted maximal effect.
# Chain of Estrogen receptor (Homo sapiens) (P03372 whole entry, looked up): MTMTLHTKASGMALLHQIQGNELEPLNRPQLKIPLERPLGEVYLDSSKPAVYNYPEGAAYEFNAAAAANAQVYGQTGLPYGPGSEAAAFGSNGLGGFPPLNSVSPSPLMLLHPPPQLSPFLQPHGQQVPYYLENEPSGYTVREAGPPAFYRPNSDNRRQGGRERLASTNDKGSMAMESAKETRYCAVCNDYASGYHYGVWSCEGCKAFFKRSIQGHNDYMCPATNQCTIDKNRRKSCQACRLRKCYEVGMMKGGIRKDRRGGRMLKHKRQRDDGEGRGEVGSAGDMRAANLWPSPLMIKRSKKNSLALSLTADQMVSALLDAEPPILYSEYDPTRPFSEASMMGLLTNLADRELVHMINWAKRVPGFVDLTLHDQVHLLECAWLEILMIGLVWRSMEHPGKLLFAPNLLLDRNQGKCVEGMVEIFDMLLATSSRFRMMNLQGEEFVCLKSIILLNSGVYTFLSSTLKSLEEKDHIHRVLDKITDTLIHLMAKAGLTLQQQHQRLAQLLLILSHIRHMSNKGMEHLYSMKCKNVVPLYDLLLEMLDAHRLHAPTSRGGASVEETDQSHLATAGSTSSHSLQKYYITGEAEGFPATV
Structure (SMILES),"activity change, negative = inhibition",Potency
CCC(=O)CC(C)CC (stereo not given),2.34% [at 0.349 µM] (inactive),–
CC(C(O)c1ccccc1)N(C)CCOC(c1ccccc1)c1ccccc1 (stereo not given),–,inactive
OCCC(O)CO (stereo not given),–,inactive
C=CC/C=C/C/C=C/C/C=C/C,–,inactive
c1ccc(Nc2cccc3ccccc23)cc1,–,inactive
C(=C/c1ccccc1)/c1ccccc1,–,inactive
ClC/C=C\CCl,–,inactive
C=CC(C)(CCC=C(C)C)OC(=O)/C=C/c1ccccc1 (stereo not given),–,inactive
C=C1C(C)(C)[C@@]2(Cl)C(Cl)[C@]1(Cl)C(Cl)(Cl)C2(Cl)Cl (stereo not given in full),–,inactive
CCCCCCCOC(=O)c1ccc(O)cc1,–,inactive
O=C(Nc1ccc(Cl)cc1)Nc1ccc(Cl)c(C(F)(F)F)c1,–,9.44 µM (active)
CCCCCCCC(OC)OC,–,inactive
O=S(=O)(O)CCCN1CCOCC1,–,inactive
CCCCNc1c(C(=O)OCC)c(C)nc2c1cnn2CC,–,inactive
Cc1cn[nH]c1,–,inactive
CCC(=O)OCCc1ccccc1,–,inactive
CCCCCCCOC(=O)c1ccccc1C(=O)OCCCCCCC,–,inactive
CCN=C1C=CC(=C(c2ccc(N(CC)CC)cc2)c2ccc(N(CC)CC)cc2)c2ccccc21,–,0.682 µM (active)
CSc1ccc2c(c1)N(CCC1CCCCN1C)c1ccccc1S2 (stereo not given),–,54.3 µM (active) and inactive
C#CC(O)CCC (stereo not given),–,inactive

Structure (SMILES),"activity change, negative = inhibition",Potency
COc1cc(C(=O)NS(=O)(=O)c2ccccc2C)ccc1Cc1cn(C)c2ccc(NC(=O)OC3CCCC3)cc12,–,inactive
CCCCN(C)C,–,inactive
CC(C)(C)c1cc(CCC(=O)NCCCCCCNC(=O)CCc2cc(C(C)(C)C)c(O)c(C(C)(C)C)c2)cc(C(C)(C)C)c1O,–,inactive
c1ccc2c(c1)CCC2,–,inactive
OCCCCl,–,inactive
Clc1cccnc1,–,inactive
CC1(C)C(=O)N(CO)C(=O)N1CO,–,inactive
C1CC(COCC2CO2)CCC1COCC1CO1 (stereo not given),–,inactive
CCc1ccc(O)c(C(C)(C)C)c1,–,inactive
O=C(O)c1cccc(Cl)n1,–,inactive
CC(C)N=C(N)/N=C(\N)Nc1ccc(Cl)cc1,–,inactive
CCc1c(C(=O)O)c(=O)cnn1-c1ccc(Cl)cc1,–,inactive
CC(O)C#CC(C)O (stereo not given),–,inactive
CN(C)CCCN1c2ccccc2Sc2ccc(C(F)(F)F)cc21,–,inactive
C/C=C/CO,–,inactive
CCCCCCS,–,inactive
OCCCS,–,inactive
c1cc(OCC2CO2)cc(OCC2CO2)c1 (stereo not given),–,48.2 µM (active)
C=CC(=O)OCCN(CC)CC,–,inactive
O=C1NCCN1CCN1CCC(c2cn(-c3ccc(F)cc3)c3ccc(Cl)cc23)CC1,–,8.41 µM (active)
